Source: publication PMC5540273 (PLoS ONE, 2017)

Experiments:
Conditions in all cases: concentration: 1 μM, replicates: in singlicate; n = 1
[1] = tested on: TYK2(JH2domain-pseudokinase)
TYRO3 = tested on: TYRO3
ULK1 = tested on: ULK1
ULK2 = tested on: ULK2
ULK3 = tested on: ULK3
VEGFR2 = tested on: T1, VEGFR2
T1 construct: gene KDR

VPS34 = tested on: T2, VPS34
T2 construct: gene PIK3C3

VRK2 = tested on: VRK2
WEE1 = tested on: WEE1
WEE2 = tested on: WEE2
WNK1 = tested on: WNK1
WNK2 = tested on: WNK2
WNK3 = tested on: WNK3
WNK4 = tested on: WNK4
YANK1 = tested on: T3, YANK1
T3 construct: gene STK32A

YANK2 = tested on: T4, YANK2
T4 construct: gene STK32B

YANK3 = tested on: T5, YANK3
T5 construct: gene STK32C

YES = tested on: T6, YES
T6 construct: gene YES1

YSK1 = tested on: T7, YSK1
T7 construct: gene STK25

YSK4 = tested on: T8, YSK4
T8 construct: gene MAP3K19
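Further: KINOMEscan kinase panel screen.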

Row | SMILES | %Inh [1] | %Inh (TYRO3) | %Inh (ULK1) | %Inh (ULK2) | %Inh (ULK3) | %Inh (VEGFR2) | %Inh (VPS34) | %Inh (VRK2) | %Inh (WEE1) | %Inh (WEE2) | %Inh (WNK1) | %Inh (WNK2) | %Inh (WNK3) | %Inh (WNK4) | %Inh (YANK1) | %Inh (YANK2) | %Inh (YANK3) | %Inh (YES) | %Inh (YSK1) | %Inh (YSK4)
1 | Nc1ncc(-c2ccc3nccc(-c4ccncc4)c3c2)cc1S(=O)(=O)N1CCOCC1 [GSK1627798] | 21% | 0% | 0% | 0% | 6% | 0% | 93.3% | 0% | 0% | 3% | 0% | 0% | 4% | 9% | 4% | 0% | 22% | 0% | 0% | 88%
2 | CCn1c(-c2nonc2N)nc2c(C#CC(C)(C)O)nc(OC[C@H](N)c3ccccc3)cc21 [GSK943949] | 0% | 0% | 0% | 0% | 1% | 1% | 16% | 0% | 1% | 2% | 0% | 0% | 0% | 31% | 0% | 0% | 31% | 19% | 0% | 100%
3 | O=C(Nc1cccc(Oc2ccc3nc(NC(=O)C4CC4)cn3n2)c1)c1ccccc1C(F)(F)F | 0% | 36% | 0% | 0% | 1% | 99.8% | 0% | 0% | 22% | 0% | 0% | 0% | 0% | 13% | 0% | 0% | 0% | 50% | 9% | 70%
4 | Cn1cc(-c2ccc3c(c2)CCN3C(=O)Cc2cccc(F)c2)c2c(N)ncnc21 [GSK2603358] | 64% | 0% | 14% | 0% | 27% | 75% | 0% | 23% | 0% | 0% | 13% | 0% | 48% | 59% | 0% | 0% | 4% | 22% | 31% | 98.2%
5 | COC(=O)Nc1nc2ccc(Oc3ccc(NC(=O)Nc4cc(C(F)(F)F)ccc4F)cc3)cc2n1C.Cl [GW692089] | 18% | 0% | 0% | 0% | 0% | 43% | 0% | 56% | 2% | 0% | 0% | 0% | 46% | 28% | 0% | 19% | 0% | 0% | 0% | 36%
6 | CSc1cccc2c(-c3ccncn3)c(-c3ccc(F)cc3)nn12 [GW514786] | 24% | 0% | 0% | 0% | 3% | 0% | 14% | 23% | 6% | 1% | 0% | 1% | 22% | 24% | 23% | 24% | 2% | 4% | 0% | 0%
7 | Nc1ncnc2c1nc(-c1ccccc1)n2-c1ccccc1 [SKF-97293] | 54% | 9% | 51% | 35% | 50% | 23% | 44% | 36% | 4% | 0% | 47% | 5% | 48% | 28% | 3% | 21% | 0% | 0% | 4% | 54%
8 | COc1cc(Nc2ncc3c(C)nc(-c4cc5ccccc5[nH]4)n3n2)cc(OC)c1OC [GW869516] | 82% | 32% | 48% | 51% | 20% | 0% | 0% | 0% | 36% | 85% | 0% | 0% | 0% | 0% | 0% | 0% | 0% | 47% | 0% | 0%
9 | CCn1c(-c2nonc2N)nc2c(C#CC(C)(C)O)ncc(OCCCCN)c21.O=C(O)C(F)(F)F.O=C(O)C(F)(F)F [GSK507274] | 29% | 2% | 54% | 32% | 12% | 0% | 34% | 0% | 10% | 14% | 19% | 0% | 21% | 3% | 31% | 0% | 24% | 16% | 0% | 99.4%
10 | Cl.Cl.NCC(NC(=O)c1cc(-c2ccccc2)c(-c2ccnc3[nH]ccc23)s1)c1ccccc1 (centres unmarked) [GSK1321561] | 2% | 0% | 8% | 0% | 9% | 0% | 6% | 0% | 17% | 0% | 5% | 100% | 3% | 5% | 48% | 35% | 1% | 41% | 0% | 73%
